Data reported in paper PMC4336329 (PLoS ONE, 2015).
Hit rate of the full screen: of about 310,000 compounds, about 14,000 (4.5%) showed an effect of 50% or more. Effects have a minus sign here. What follows is part of a selection rich in strong results, with near analogues and random picks from the rest.

Each compound was assayed against human ether-à-go-go-related gene (hERG) potassium channel (human, UniProt Q12809) (assay: primary screen, population patch clamp on CHO cells stably expressing hERG; higher = less effect of the substance).
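Further: peak tail current of the secondary pulse compared with the same well before compound.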

human ether-à-go-go-related gene (hERG) potassium channel, sequence (Q12809 whole entry, looked up): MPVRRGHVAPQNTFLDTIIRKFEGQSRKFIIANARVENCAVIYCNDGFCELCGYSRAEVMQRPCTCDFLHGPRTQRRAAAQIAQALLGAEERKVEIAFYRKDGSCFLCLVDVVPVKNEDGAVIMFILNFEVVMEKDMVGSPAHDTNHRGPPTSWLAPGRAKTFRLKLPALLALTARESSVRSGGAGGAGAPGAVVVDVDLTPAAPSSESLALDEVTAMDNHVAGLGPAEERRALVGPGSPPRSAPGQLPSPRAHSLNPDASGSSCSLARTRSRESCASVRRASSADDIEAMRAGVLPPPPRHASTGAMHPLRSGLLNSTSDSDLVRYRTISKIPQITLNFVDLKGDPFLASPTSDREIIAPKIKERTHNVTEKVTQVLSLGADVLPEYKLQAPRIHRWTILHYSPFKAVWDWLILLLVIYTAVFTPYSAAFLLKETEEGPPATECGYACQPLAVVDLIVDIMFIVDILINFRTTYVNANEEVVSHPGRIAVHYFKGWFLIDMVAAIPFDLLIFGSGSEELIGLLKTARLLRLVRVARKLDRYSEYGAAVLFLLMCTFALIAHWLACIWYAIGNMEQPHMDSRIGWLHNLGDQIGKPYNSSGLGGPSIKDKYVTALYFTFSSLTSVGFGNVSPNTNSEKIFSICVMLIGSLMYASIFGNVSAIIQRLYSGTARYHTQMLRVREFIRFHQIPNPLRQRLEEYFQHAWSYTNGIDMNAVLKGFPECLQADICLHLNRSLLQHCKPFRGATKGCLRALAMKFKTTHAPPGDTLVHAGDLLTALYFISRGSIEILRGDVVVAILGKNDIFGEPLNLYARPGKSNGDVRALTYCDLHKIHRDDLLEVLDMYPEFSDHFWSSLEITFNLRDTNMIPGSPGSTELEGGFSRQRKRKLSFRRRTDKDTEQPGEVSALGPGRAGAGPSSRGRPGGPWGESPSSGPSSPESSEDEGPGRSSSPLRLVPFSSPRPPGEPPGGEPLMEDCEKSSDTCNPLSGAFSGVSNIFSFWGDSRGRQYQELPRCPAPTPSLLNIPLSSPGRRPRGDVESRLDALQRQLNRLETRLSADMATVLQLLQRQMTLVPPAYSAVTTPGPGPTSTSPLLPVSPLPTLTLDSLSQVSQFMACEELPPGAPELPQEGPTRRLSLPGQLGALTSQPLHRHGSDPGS

Row | SMILES | hERG current change (%, negative = inhibition) at 10uM
1 | Cc1ccccc1C(=O)N1CCC(C(=O)Nc2ccccn2)CC1 | 11.9%
2 | CCN(CC(=O)Nc1c(F)cccc1F)C(=O)c1ccc2c(c1)S(=O)(=O)N=C1CCCCCN12 | 9.69%
3 | CC(On1nnc2ccccc21)C(=O)N1CCN(Cc2ccccc2)CC1 (stereo not drawn) | 18.2%
4 | COc1cccc(NC(=O)c2ccc(NCCCN3CCC(C)CC3)c([N+](=O)[O-])c2)c1 | -56.2%
5 | CCOC(=O)CC(NC(=O)c1cc2ccccc2oc1=O)c1cccc([N+](=O)[O-])c1 (stereo not drawn) | -58.5%
6 | COc1ccc(OCC(=O)N/N=C2\CCCCc3ccccc32)cc1 | -12.3%
7 | Cc1nc2ccc(S(=O)(=O)NCC(=O)N3CCN(c4ccccc4)CC3)cc2s1 | -1.33%
8 | O=C(Nc1nc2ccccc2[nH]1)c1ccc(Cl)c(S(=O)(=O)N2CCCC2)c1 | -9.28%
9 | COc1ccc(/C=N/NC(=O)c2ccccc2NC(=O)c2ccco2)c(OC)c1 | 15.3%
10 | C/C(=N\OCC(=O)Nc1ccccc1C(C)(C)C)c1ccc2c(c1)OCCO2 | -10.9%
11 | CCOc1cccc(SCc2noc(C(=O)NCC3CCCO3)c2C(=O)O)c1 (stereo not drawn) | 32.2%
12 | O=C1CC(c2ccccc2)CC(O)=C1C=NCCCN1CCOCC1 (stereo not drawn) | -9.92%
13 | COc1cc([C@@H]2c3cc4c(cc3[C@@H](O)[C@H]3COC(=O)[C@H]23)OCO4)cc(OC)c1O[Si](C)(C)C(C)(C)C | 17.8%
14 | Cc1ccccc1OCCCN1CCCC1 | -14.4%
15 | CC(C)(C)N(NC(=O)OCc1ccccc1)C(=O)c1ccccc1Cl | -17.5%
16 | COCC(=O)Nc1nnc(Cc2ccc(OC)c(OC)c2)s1 | -7.97%
17 | O=c1[nH]c2ccccc2nc1/C=C(\O)c1cccs1 | 19.5%
18 | Cc1ccc(NC(=O)C(c2ccccc2)N2CCN(CC(=O)NC3CC3)CC2)cc1Cl (stereo not drawn) | -46.7%
19 | COC(=O)c1c(NC(=O)CS(=O)(=O)c2ccccc2)sc(C)c1C | -21.6%
20 | COc1ccc(C(=O)N2CCN(c3ccc([N+](=O)[O-])c(NCCc4ccc(OC)c(OC)c4)c3)CC2)cc1 | 4.2%
21 | CCCCC(=O)N/N=C/c1c(O)n(CCc2ccccc2)c(=O)[nH]c1=O | 18.3%
22 | N#CC1=C(N)Oc2n[nH]c(-c3ccccc3)c2C12C(=O)Nc1ccccc12 (stereo not drawn) | 17.4%
23 | Cc1cccc(OCC(O)CN2CC3(C)CC2CC(C)(C)C3)c1 (stereo not drawn) | -67.6%

Row | SMILES | hERG current change (%, negative = inhibition) at 10uM
24 | Cc1cccnc1NC(=O)Cn1c(=O)oc2ccccc21 | 23%
25 | C/C=C/c1ccc(OCC(=O)N2CCc3cc(OC)c(OC)cc3C2)c(OC)c1 | -12.4%
26 | CN(CCO)c1ncnc2c1sc1nc(N3CCOCC3)c3c(c12)CCC3 | -55.2%
27 | COc1ccc2[nH]c3c(NCCN(C(C)C)C(C)C)ncnc3c2c1 | -70.7%
28 | COCCn1c(SCC(=O)Nc2ccc(OC)cc2)nnc1-c1ccoc1C | -3.58%
29 | CS(=O)(=O)N(CC(=O)NCCSCc1c(F)cccc1Cl)c1cccc([N+](=O)[O-])c1 | -15.9%
30 | COc1ccc(C)cc1NS(=O)(=O)c1ccc2c(c1)oc(=O)n2C | 16.2%
31 | O=C(C1=C[C@H](c2coc3ccccc3c2=O)C[C@H](OCc2ccc(CO)cc2)O1)N1CCN(Cc2ccc3c(c2)OCO3)CC1 | -57.2%
32 | Cn1c(=O)[nH]c(=O)c2c1nc(SCCN1CCCCC1)n2Cc1ccccc1 | -78.9%
33 | N=c1c(S(=O)(=O)c2ccccc2)cc2c(=O)n3ccccc3nc2n1CCCN1CCOCC1 | -65.9%
34 | CCOC(=O)C1(CCOc2ccccc2)CCN(Cc2ccc(C(=O)OC)cc2)CC1 | -49.9%
35 | c1ccc2c3c([nH]c2c1)C(C1CCCCC1)N(Cc1ncc[nH]1)CC3 (stereo not drawn) | -39.5%
36 | CC1(OC(=O)C2CCCC2)C(=O)C=C2C=C(c3ccsc3)N(CCCCO)C=C2C1=O (stereo not drawn) | 1.16%
37 | O=C(NCCN1CCOCC1)c1cc(-c2cccc(Cl)c2)on1 | -4.73%
38 | Cc1[nH]n(-c2ccccc2)c(=O)c1N=Nc1cccc(C(=O)O)c1 | 23.1%
39 | Cc1ccc2nc(-c3ccncc3)c(NC3CCCCC3)n2c1 | 9.35%
40 | Cl.N=c1sccn1CC(=O)Nc1cccc(S(N)(=O)=O)c1 | 12.5%
41 | O=c1[nH]nnc2c1sc1nc(N3CCOCC3)c3c(c12)CCCC3 | -12.4%
42 | Cc1oc(S(=O)(=O)N2CCOCC2)cc1C(=O)Nc1ccc(F)cc1 | -6.29%
43 | Cc1cc(C)c2c3c(sc2n1)C(=O)N(c1ccccc1C)CC(=O)N3 | 14.6%
44 | Cc1nnc(SCC(=O)Nc2nccs2)n(N)c1=O | 19.4%
45 | CCOC(=O)C1=C2SCCN2C(=O)C(C#N)C1(C)C (stereo not drawn) | 7.34%
46 | CC(C)N(C(=O)Nc1ccc2nsnc2c1)C(C)C | 0.592%

Row | SMILES | hERG current change (%, negative = inhibition) at 10uM
47 | COc1cccc(CNS(=O)(=O)c2c(C(=O)N3CCCCC3)c(C)n(C)c2C)c1 | 9.63%
48 | CCc1cc2c(=O)nc3n(c2s1)Cc1ccccc1/C3=C(/O)c1ccc(F)cc1 | -3.7%
49 | Cc1cc(/C=C(\C#N)C(=O)NCCc2c[nH]c3ccccc23)c(C)n1C | 3.85%
50 | CCCn1ncc2c(Nc3ccc(C)c(C)c3)ncnc21 | -25.2%
51 | COc1ccc(OC)c(-c2csc(NC(=O)CSc3nnnn3C)n2)c1 | 4.17%
52 | CCN(CC)CCCN=Cc1c(O)n(-c2cccc(C)c2)c(=O)c2ccccc12 | -42.8%
53 | COCCCN(C(=O)CCOc1ccccc1C)c1c(N)n(Cc2ccccc2)c(=O)[nH]c1=O | -3.05%
54 | CCCCc1cc(=O)oc2cc(OCC(=O)N3C[C@H]4C[C@@H](C3)c3cccc(=O)n3C4)c(Cl)cc12 | -62.5%
55 | COc1cc(CCC(=O)OCc2ccccc2C#N)cc(OC)c1OC | 7.42%
56 | COCCn1c(SCC(=O)Nc2cc(C)on2)nc2c(c1=O)SC(C)C2 (stereo not drawn) | 10.5%
57 | Cc1ccc(-c2csc(NC(=O)CN3CCC(C(N)=O)CC3)n2)cc1 | 8.38%
58 | COc1cccc(CNC(=O)CSc2nc3ccc(C)cc3[nH]2)c1 | 6.22%
59 | Cc1cccn2c(=O)c(/C=C(\C#N)C(=O)NCc3ccco3)c(N3CCC(C(N)=O)CC3)nc12 | -43%
60 | COc1cccc(CN2CCN(CCc3ccccc3)C(CCO)C2)c1OC (stereo not drawn) | -34.8%
61 | COc1ccc(/C=N/NC(=O)c2cc(C)n(-c3ccccc3)c2C)cc1OC | -53.2%
62 | CN(C)CCCN=Cc1c(O)n(Cc2ccc3c(c2)OCO3)c(=O)c2ccccc12 | -49.1%
63 | Cc1ccc(CN2CCSCC2)cc1 | 17.4%
64 | COc1cc2c(cc1OC)-c1c(OC)c(OC)cc3c1C(C2)N(C)CC3 (stereo not drawn) | -5.23%
65 | O=C(NCCc1cccs1)C1CC(c2cccc([N+](=O)[O-])c2)=NO1 (stereo not drawn) | -23.5%
66 | Cl.N=c1sccn1CC(=O)Nc1cc(Cl)ccc1[N+](=O)[O-] | 2.64%
67 | CCCCC(NC(=O)c1cccc(Br)c1)C(=O)O (stereo not drawn) | 9.42%
68 | N#Cc1c(Cl)nsc1NC(=O)c1ccccc1 | 8.24%
69 | CCOC(=O)C1CCCN(C(=O)c2ccc(Cn3c(=S)[nH]c4cc(C(=O)OC)ccc4c3=O)cc2)C1 (stereo not drawn) | 10.6%

Row | SMILES | hERG current change (%, negative = inhibition) at 10uM
70 | O=C(COC(=O)C12CC3CC(CC(C3)C1)C2)Nc1ccc([N+](=O)[O-])cc1Br | 8.64%
71 | CCN(CC)S(=O)(=O)c1ccc(N2Cc3ccccc3C2=N)cc1 | -40.5%
72 | CCCCCc1cc(=O)oc2c(C(CCN3CCCCC3)c3cc(OC)c(OC)c(OC)c3)c(OC)cc(OC)c12 (stereo not drawn) | -74.6%
73 | O=C(c1ccccc1)N1CCN(C(=S)NCCc2ccccc2)CC1 | -65.7%
74 | COc1ccc(NC(=S)NC(NC(=O)CCl)C(Cl)(Cl)Cl)c([N+](=O)[O-])c1 (stereo not drawn) | 17.2%
75 | COC(=O)[C@H](CCSC)NC(=O)c1cc2c(cn1)[nH]c1ccccc12 | 0.117%
76 | O=C(NC12CC3CC(CC(C3)C1)C2)c1cccc(OC(F)F)c1 | -55.2%
77 | CC(=O)N/C(=N/c1nc(C)cc(C)n1)Nc1ccc(NC(C)=O)cc1 | 9.5%
78 | Cc1cccc(NC(=O)OC2CN3CCC2CC3)c1 (stereo not drawn) | -9.77%
79 | OCC(CO)(CO)n1cnnn1 | 12.3%
80 | CCOC(=O)c1c(NC(=O)C(C)N2CCN(C(=O)c3ccco3)CC2)sc2c1CCCC2 (stereo not drawn) | -56.1%
81 | O=C(CSc1nc(O)cc(=O)[nH]1)C1CC1 | 7.82%
82 | COc1ccc(-n2ncc3c2CC(C)(C)CC3NC(=O)CSc2ccccn2)cc1 (stereo not drawn) | -68%
83 | O=C(NCc1n[nH]c(=O)c2ccccc12)C1CC(=O)N(c2ccc(Cl)cc2)C1 (stereo not drawn) | -70.7%
84 | COCCN(C(=O)CSc1nc2ccc(Cl)cc2[nH]1)c1c(N)n(Cc2ccccc2)c(=O)[nH]c1=O | -7.02%
85 | Cn1ncnc1SCc1cn2cccnc2n1 | 14.2%
86 | COc1ccc(CC(=O)N/N=C/c2cc([N+](=O)[O-])cc(Br)c2O)cc1 | 6.88%
87 | C=CCN(CC=C)C(=O)C1CCN(Cc2ccc(OCc3ccccc3)cc2)CC1.O=C(O)C(=O)O | -68%
88 | C=CCn1c(SCC(=O)Nc2c(C)n(C)n(-c3ccccc3)c2=O)nc2sc(C)c(C)c2c1=O | -31.4%
89 | Fc1cnc(N2CCOCC2)nc1N1CCc2ccccc21 | -19.5%
90 | Cc1noc(C)c1C(=O)Nc1ccccc1C(=O)NCCc1ccccc1 | 8.93%
